Experimental data: PubChem BioAssay AID2661 (Broad Institute, 2010)
About 240 (0.075%) of roughly 320,000 compounds were called active.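 How the source made its calls: active means inhibition at or above 25%, using the most active replicate where run in duplicate; inactive means inhibition below 25%.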 Shown is part of a subset that was picked to be rich in actives.

target: Serine/threonine-protein kinase 33 (Homo sapiens) (UniProt Q9BYT3); test: STK33 phosphorylation of MBP blockers – biochemical, ADP-Glo luminescence, homogeneous, cell-free, primary screen (AID 2661); settings: purified STK33, MBP phosphorylation, at 10 µM, active compounds read high
Sequence (Q9BYT3 whole entry, looked up): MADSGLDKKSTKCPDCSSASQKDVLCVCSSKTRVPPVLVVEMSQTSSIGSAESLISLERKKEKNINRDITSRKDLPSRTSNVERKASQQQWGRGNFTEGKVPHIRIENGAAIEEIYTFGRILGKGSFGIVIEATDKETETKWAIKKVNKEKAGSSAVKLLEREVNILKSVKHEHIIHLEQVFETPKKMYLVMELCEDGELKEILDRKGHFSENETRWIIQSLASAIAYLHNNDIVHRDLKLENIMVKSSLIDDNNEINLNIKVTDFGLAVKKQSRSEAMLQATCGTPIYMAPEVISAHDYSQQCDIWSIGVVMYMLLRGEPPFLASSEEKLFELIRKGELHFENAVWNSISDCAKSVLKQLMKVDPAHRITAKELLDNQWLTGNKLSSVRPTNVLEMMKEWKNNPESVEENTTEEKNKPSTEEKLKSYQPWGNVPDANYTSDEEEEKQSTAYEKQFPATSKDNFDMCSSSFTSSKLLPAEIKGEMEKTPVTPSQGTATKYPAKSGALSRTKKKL

inhibition, inactive:
Cc1cc(NC(=O)CSc2ncc(C(F)(F)F)cc2Cl)no1 -0.4%
CC1(C)CC[C@@]2(C(=O)O)C(C1)C1=CCC3[C@@]4(C)CC[C@H](O)C(C)(C)C4CC[C@@]3(C)[C@]1(C)C[C@H]2O (stereo partly specified) -0.618%
CCCCCCSc1ccc([C@@H]2[C@H]3C(=O)N(CC)C(=O)[C@H]3[C@]3(C(=O)OC)CCCCN23)cc1 1.08%
Cc1ccc(S(=O)(=O)N2[C@@H](c3cccc4ccccc34)C(C(=O)O)=C[C@H]2C(C)(C)C)cc1 -1.33%
COc1ccc(OC)c(NC(=O)COC(=O)Cc2ccsc2)c1 0.647%
COCCN(CCOC)S(=O)(=O)NC[C@H]1O[C@@H](n2cnc3c(N)ncnc32)[C@H](O)[C@@H]1O -0.284%
O=C(Nc1ccccc1-c1ccccc1)c1cccs1 4.17%
COc1ccc(Br)cc1CN(C)C(=O)C1CC(=O)N(C2CCCC2)C1 (stereo unspecified) -1.57%
COc1ccc2nc3n(c(=O)c2c1)-c1cc(C)ccc1C(=O)NC3Cc1ccc(O)cc1 (stereo unspecified) -0.57%
NS(=O)(=O)c1ccc(CNC(=S)NC(=O)c2ccco2)cc1 -0.0738%
COc1cc(S(=O)(=O)N2CCN(C(=O)C3CC3)CC2)ccc1NC(C)=O 0.285%
O=C(c1ccc(S(=O)(=O)NCc2ccco2)cc1)N1CCN(c2ccccc2)CC1 -0.564%
CC1CC(=NNC(=O)C2COc3ccccc3O2)CC(C)(C)C1 (stereo unspecified) -2.29%
O=C1CC2(CCCC2)C(=O)N1CN1CCN(S(=O)(=O)c2ccc(F)cc2F)CC1 0.0533%
COc1ccccc1CNC(=O)COC(=O)c1cccs1 -1%
CC(=O)c1c(C)[nH]c(C(=O)COC(=O)c2cccs2)c1C -3.01%
O=C(COC(=O)c1cccnc1Cl)NC12CC3CC(CC(C3)C1)C2 -1.76%
CC1CCCCC1NCC(=O)Nc1ccccc1C(=O)Nc1ccccc1 (stereo unspecified) 0.481%
COc1ccc(C(=O)NC2CC2)cc1OC1CCN(Cc2cnn(C)c2)CC1 0.281%
N=c1c2c(-c3ccccc3)c(-c3ccccc3)n(Cc3ccccc3)c2ncn1CCCO -0.27%
CCN(C[C@H]1N[C@@](CC)(C(=O)OC)[C@H]2C(=O)N(C)C(=O)[C@@H]12)C(=O)Nc1ccc(F)cc1 -1.58%
